Data from PubChem BioAssay (NCATS).
Records with an inconclusive call do not appear. A call without a number means that no potency is given here. The source made the active and inactive calls. The call rests on the fitted dose curve; in most records, active means well fitted inhibition curve with a large enough effect; inconclusive means small, poorly fitted or top-dose-only effect; inactive means flat fitted curve, though single readings scatter.

Assays:
Assay in all cases: qHTS profiling for inhibitors of Plasmodium falciparum proliferation (AID 504749); further: nearly all actives have a fitted effect of over 60% in size
Settings in all cases: P. falciparum in erythrocytes, SYBR Green DNA, 72 h; series mostly up to 28.7 µM
CP211 = test system: CP211
Procedure, shortened: (§1)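 SYBR Green fluorescence (ex 485 nm, em 535 nm) reports parasite DNA after 72 h compound exposure of infected red cells at 0.3% parasitemia, 2.5% hematocrit; signal normalized to 0.29 uM artemisinin and vehicle wells.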

CP217 = test system: CP217
Procedure, shortened: as §1

CP237 = test system: CP237
Procedure, shortened: as §1

CP238 = test system: CP238
Procedure, shortened: as §1

CP247 = test system: CP247
Procedure, shortened: as §1

CP250 = test system: CP250
Procedure, shortened: as §1

CP252 = test system: CP252
Procedure, shortened: as §1

CP256 = test system: CP256
Procedure, shortened: as §1

CP260 = test system: CP260
Procedure, shortened: as §1

CP262 = test system: CP262
Procedure, shortened: as §1

CP265 = test system: CP265
Procedure, shortened: as §1

CP266 = test system: CP266
Procedure, shortened: as §1

CP268 = test system: CP268
Procedure, shortened: as §1

CP269 = test system: CP269
Procedure, shortened: as §1

CP286 = test system: CP286
Procedure, shortened: as §1

CP291 = test system: CP291
Procedure, shortened: as §1

CP297 = test system: CP297
Procedure, shortened: as §1

CP305 = test system: CP305
Procedure, shortened: as §1

CP315 = test system: CP315
Procedure, shortened: as §1

CP215 = test system: CP215
Procedure, shortened: as §1
Potency means the concentration at half of the fitted maximal effect.

Compound	outcome (CP211)	outcome (CP217)	Potency (CP237)	Potency (CP238)	Potency (CP247)	Potency (CP250)	outcome (CP252)	outcome (CP256)	Potency (CP260)	outcome (CP262)	Potency (CP265)	outcome (CP266)	Potency (CP268)	outcome (CP269)	Potency (CP286)	outcome (CP291)	outcome (CP297)	Potency (CP305)	outcome (CP315)	Potency (CP215)
O=S1(=O)OC(c2ccc(O)cc2)(c2ccc(O)cc2)c2ccccc21	inactive	inactive	inactive	inactive	inactive	inactive	inactive	inactive	inactive	inactive	inactive	inactive	inactive	inactive	inactive	inactive	inactive	inactive	inactive	–
CCCNC(C)(C)COC(=O)c1ccccc1	inactive	inactive	–	inactive	inactive	inactive	inactive	inactive	inactive	inactive	inactive	inactive	inactive	inactive	inactive	inactive	inactive	inactive	inactive	inactive
CCN1CC(CCN2CCOCC2)C(c2ccccc2)(c2ccccc2)C1=O (stereo not given)	inactive	inactive	–	inactive	inactive	inactive	inactive	inactive	inactive	inactive	–	inactive	inactive	inactive	inactive	inactive	–	inactive	inactive	inactive
O=C1C(c2[nH]c3ccccc3c2O)=Nc2ccccc21	–	–	–	inactive	–	–	inactive	inactive	inactive	inactive	inactive	inactive	–	inactive	inactive	–	–	inactive	inactive	–
NC(N)=NCCN1CCCCCCC1	inactive	inactive	inactive	inactive	inactive	inactive	inactive	inactive	inactive	inactive	inactive	inactive	inactive	inactive	inactive	inactive	inactive	inactive	inactive	–
Cc1[nH]c(C)c(Cl)c(=O)c1Cl	–	inactive	8910 nM (active)	inactive	inactive	–	inactive	–	8910 nM (active)	–	inactive	inactive	inactive	inactive	–	inactive	inactive	inactive	inactive	inactive
Cc1cc(-n2nc3ccc(Cl)cc3n2)c(O)c(C(C)(C)C)c1	inactive	–	inactive	–	–	–	–	–	inactive	inactive	–	inactive	inactive	inactive	inactive	inactive	inactive	inactive	inactive	inactive
Nc1c2c(nc3c1CCC3)CCCC2	–	–	–	–	–	–	–	–	–	–	–	–	–	–	11200 nM (active)	–	–	15100 nM (active)	–	–
CC(CN(C)C)C(C)(O)Cc1ccc(Cl)cc1 (stereo not given)	–	inactive	2510 nM (active)	–	inactive	–	inactive	–	–	inactive	–	inactive	–	inactive	–	–	–	–	inactive	–
Cc1cc(C)c(NC(=O)CN(CC(=O)O)CC(=O)O)c(C)c1Br	inactive	–	inactive	–	–	–	–	–	inactive	inactive	–	inactive	inactive	inactive	inactive	inactive	inactive	inactive	inactive	inactive
CC1CCN(CCCC(=O)c2ccc(F)cc2)CC1	inactive	inactive	–	inactive	inactive	inactive	inactive	inactive	inactive	–	inactive	inactive	inactive	inactive	inactive	inactive	inactive	inactive	inactive	inactive
Cc1c(NC(=O)c2cccnc2)c(=O)n(-c2ccccc2)n1C	inactive	inactive	inactive	inactive	inactive	inactive	inactive	inactive	inactive	inactive	inactive	inactive	inactive	inactive	inactive	inactive	inactive	inactive	–	–
COC(=O)c1ccccc1C(=O)c1ccc(OCCN2CCCCC2)cc1	inactive	inactive	–	inactive	inactive	inactive	inactive	inactive	inactive	inactive	inactive	inactive	inactive	inactive	inactive	inactive	inactive	inactive	inactive	inactive
C[C@H]1COc2c(C3(N)CC3)c(F)cc3c(=O)c(C(=O)O)cn1c23	inactive	inactive	inactive	inactive	–	inactive	inactive	inactive	–	inactive	inactive	inactive	–	inactive	inactive	–	–	inactive	inactive	inactive
CCCCCCCCCCOc1cc2c(=O)c(C(=O)OCC)c[nH]c2cc1OCC	–	inactive	3.5 nM (active)	2.8 nM (active)	0.3 nM (active)	0.0708 nM (active)	–	–	3.5 nM (active)	–	–	–	2.4 nM (active)	–	3.5 nM (active)	–	–	2.1 nM (active)	inactive	–
CC[N+](C)(CC)CCOC(=O)C1c2ccccc2Oc2ccccc21	inactive	inactive	inactive	–	inactive	–	inactive	–	–	inactive	inactive	inactive	inactive	inactive	inactive	inactive	inactive	inactive	inactive	inactive
CCCCCC(C)N (stereo not given)	inactive	–	–	inactive	inactive	inactive	–	inactive	10000 nM (active)	inactive	inactive	inactive	inactive	inactive	8910 nM (active)	inactive	inactive	inactive	inactive	inactive
CCOC(=O)[C@H](CCc1ccccc1)N[C@@H](C)C(=O)N1CCC[C@H]1C(=O)O	inactive	inactive	inactive	inactive	inactive	inactive	inactive	inactive	inactive	inactive	inactive	inactive	inactive	inactive	inactive	inactive	inactive	inactive	inactive	–
Cc1cc(NC(=O)C2=C(O)c3ccccc3S(=O)(=O)N2C)no1	inactive	inactive	inactive	inactive	–	inactive	inactive	inactive	inactive	inactive	inactive	inactive	inactive	inactive	inactive	inactive	inactive	inactive	inactive	inactive
Nc1ccc(C(=O)Oc2ccccc2)c(O)c1	inactive	inactive	inactive	inactive	inactive	inactive	inactive	inactive	inactive	inactive	inactive	inactive	inactive	inactive	inactive	inactive	inactive	inactive	inactive	–
CN(C/C=C/C#CC(C)(C)C)Cc1cccc2ccccc12	inactive	inactive	–	inactive	inactive	inactive	inactive	inactive	inactive	inactive	inactive	inactive	inactive	inactive	–	inactive	inactive	inactive	inactive	inactive
CN1C[C@@H]2C[C@H]1CN2c1cc2c(cc1F)c(=O)c(C(=O)O)cn2C1CC1	–	–	–	–	inactive	inactive	–	–	–	–	–	–	–	–	–	–	–	–	–	–
NC(=O)CCCCC1CCSS1 (stereo not given)	inactive	inactive	–	inactive	inactive	inactive	inactive	inactive	–	inactive	inactive	inactive	inactive	inactive	inactive	inactive	inactive	–	inactive	–
COc1ccccc1Oc1c(NS(=O)(=O)c2ccc(C(C)(C)C)cc2)nc(-c2ncccn2)nc1OCCO	inactive	inactive	inactive	inactive	inactive	inactive	inactive	inactive	inactive	inactive	inactive	inactive	inactive	inactive	inactive	inactive	inactive	inactive	inactive	–
Cc1cc(OI)c(C(C)C)cc1-c1cc(C(C)C)c(OI)cc1C	inactive	–	inactive	–	–	inactive	–	inactive	–	inactive	–	inactive	–	–	inactive	–	–	inactive	inactive	–
CC(=O)Nc1ccc(OCCOCCOc2ccc(NC(C)=O)cc2)cc1	inactive	inactive	inactive	inactive	–	inactive	inactive	inactive	inactive	inactive	inactive	inactive	inactive	inactive	inactive	inactive	inactive	inactive	inactive	inactive
CC(=O)OC[C@H]1O[C@@](COC(C)=O)(O[C@H]2O[C@H](COC(C)=O)[C@@H](OC(C)=O)[C@H](OC(C)=O)[C@H]2OC(C)=O)[C@@H](OC(C)=O)[C@@H]1OC(C)=O	inactive	–	inactive	–	–	–	–	–	inactive	inactive	inactive	inactive	inactive	inactive	inactive	inactive	inactive	inactive	inactive	inactive
CC(C)c1cc2c(cc1S(=O)(=O)O)[C@@]1(C)CCC[C@@](C)(C(=O)O)[C@@H]1CC2	inactive	inactive	inactive	inactive	–	inactive	inactive	inactive	inactive	inactive	inactive	inactive	inactive	–	inactive	inactive	inactive	inactive	inactive	inactive
NNc1nnc(NN)c2ccccc12	inactive	inactive	inactive	inactive	inactive	inactive	inactive	inactive	inactive	inactive	inactive	inactive	inactive	inactive	inactive	inactive	inactive	inactive	inactive	–
